Compounds with a hit are over-represented: about 12% of the library has one in this group of screens.
SARS PLpro yeast = qHTS of Yeast-based Assay for SARS-CoV PLP; S. cerevisiae expressing SARS-CoV PLpro, growth rescue; Potency, µM (highest dose often 32.9 µM), for inactives: top-dose activity, positive = growth rescue, hits mostly activators; actives 0.19% (n = 330,000); AID 485353, 2010; calls by dose curve; further: 0% is about no effect; nearly all actives have a fitted effect of over 55% in size
AMA1 RON2 block = qHTS for Inhibitors of AMA1-RON; Towards Development of Antimalarial Drug Lead: Primary Screen; Potency, µM (top dose mostly 58.2 µM), inactives show at the highest dose activity change, negative = inhibition, hits mostly inhibitors; AlphaScreen AMA1-biotinylated RON2 peptide binding; actives 0.2% (n = 360,000);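 further: 0% = vehicle wells and -100% = peptide control; nearly all actives have a fitted effect of over 45% in size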
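AMA1 (3D7) with his tag at 25 nM final met compounds first, then biotinylated RON2 peptide at 25 nM; detection used donor plus acceptor beads, 10 µg/mL apiece, read by AlphaScreen after 30 min at room temperature.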
NS1 inh = qHTS Assay for Inhibitors of Influenza NS1 Protein Function; Potency, µM (titrated, usually from 46.1 µM), for the others: at the highest dose activity, positive = more growth; actives 0.4% (n = 270,000); AID 2326, 2010; calls by dose curve; further: actives are rising curves; nearly all actives have a fitted effect of over 50% in size
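OD600 was taken as the measure of yeast growth restored by compound in an NS1-expressing S. cerevisiae strain. Cells had been washed out of glucose medium and diluted 1:100 into galactose -URA medium, pH 6.0.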
Pf growth 48h = Primary qHTS for delayed death inhibitors of the malarial parasite plastid, 48 hour incubation | P. falciparum luciferase growth in erythrocytes, 48 h | actives 5.9% (n = 310,000) | AID 504832, 2011 | Potency, µM (top dose mostly 28.7 µM), for inactives: top-dose activity change, negative = inhibition, hits mostly inhibitors; further: on the % scale 0 is the no-effect control and ±100 the full control effect
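Cell-based growth assay: transgenic P. falciparum expressing firefly luciferase, cultured in red cells within RPMI 1640 containing 0.5% w/v Albumax, 24 mM bicarbonate and gentamycin. A drop in luciferase activity indicates inhibition.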
Pf growth 96h = Primary qHTS for delayed death inhibitors of the malarial parasite plastid, 96 hour incubation | P. falciparum luciferase reporter growth, 96 h | AID 504834, 2011 | Potency, µM (top dose mostly 28.7 µM), without a hit: at the top dose activity change, negative = inhibition, actives largely listed as inhibitors | actives 6.9% (n = 320,000); further: on the % scale 0 is the no-effect control and ±100 the full control effect
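Infected RBCs, 2% Hct / 0.05% parasitemia final; luciferase-reporter P. falciparum; cpd 96 h, 37 C, 5% CO2; luciferase detection reagent; luminescence.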
HCV inhibitor = qHTS Assay for Inhibitors of Hepatitis C Virus (HCV). Huh7.5.1 HCVcc-Cre infection, luciferase reporter, 44 h. Potency, µM (top dose mostly 41.8 µM), without a hit: at the top dose activity change, negative = inhibition, usual class: inhibitors. actives 3.4% (n = 340,000); further: on the % scale 0 is the no-effect control and ±100 the full control effect
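Luciferase read-out (15 sec integration) after a 15 min room-temperature substrate step quantifies HCVcc-Cre infection. Cells, 1,000 per well, had compound added 4 h post-plating, then virus at ~0.5 moi, and were cultured 44 h.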
Starred values were filed as active, the others as inactive; i = inactive; ? = inconclusive; / = not tested or not shown; ! = a repeat was not active; [ ] = another dose, or the depositor's remark. Unless noted, the call rests on the fitted dose curve; in most records, active means well fitted curve in the direction sought with a large enough effect; inconclusive means small, poorly fitted or top-dose-only effect, or another doubt; inactive means no such curve, though single readings can be large; an effect the other way counts as inactive or inconclusive. Potency means the concentration at half of the fitted maximal effect.

SMILES | SARS PLpro yeast | AMA1 RON2 block | NS1 inh | Pf growth 48h | Pf growth 96h | HCV inhibitor
CCOc1ccc(/C(C)=N/NC(=O)c2nnn(-c3nonc3N)c2-c2cccs2)cc1 | -1% | 2% | 4% | 22% | 34% | ?
NS(=O)(=O)c1ccc(CCNC(=O)CNC(=O)c2ccc(Br)o2)cc1 | 1% | 3% | / | -17% | -8% | -2%
Fc1ccc(Oc2nc(-c3ccccn3)nc3ccccc23)cc1 | -1% | 33% | -53% | 1.7µM* | 4.7µM* | -73%
C#CCOCCCC(=O)O | / | / | 0% | / | / | /
O=C(Nc1ccccc1N1CCN(C(=O)c2ccc(Cl)cc2)CC1)c1cccc(F)c1 | -10% | -10% | -34% | ? | 14% | -26%
O=C(OCc1ccc([N+](=O)[O-])cc1)c1cc(=O)c2ccccc2o1 | 2% | 1% | 6% | 50% | 73% | 3%
O=C(O)c1ccc(/C=N/Nc2nc3ccccc3[nH]2)cc1 | 1% | 15% | 6% | 38% | 15% | 5%
CC(=O)N1c2ccc(S(=O)(=O)N3CCC(C(=O)NCc4ccc(Cl)cc4)CC3)cc2CC1C (stereo not drawn) | 1% | 3% | -6% | 9.3µM* | -24% | ?
CCCN1CCN(C(c2cc3cc(OCC)ccc3[nH]c2=O)c2nnnn2C2CCCCC2)CC1 (stereo not drawn) | 0% | -1% | -8% | ? | 52% | -17%
CCOc1ccc2[nH]c(=O)c(CN(CCO)C(c3nnnn3C3CCCCC3)C(C)C)cc2c1 (stereo not drawn) | -5% | -9% | -10% | 3.3µM* | -18%[5.75 µM] | 16%
Cc1cc(C)c(C(=O)/C=C/c2cccc3ccccc23)c(=O)[nH]1 | 7% | -9% | 2% | ? | ? | 11µM*
O=C1C(Cl)=C(N2CCN(c3ccccc3[N+](=O)[O-])CC2)C(=O)c2ccccc21 | -11% | ? | 1% | ? | 8.3µM* | ?
C=CCOC(=O)C1=C[C@H](c2cn(C(C)=O)c3ccccc23)[C@@H](CCCO)[C@H](OCC)O1 | 0% | -4% | 2% | ? | 12µM* | 3%
CCOc1cc(NC(=O)c2ccccn2)c(OCC)cc1NC(=O)CC(C)C | -2% | 22% | 4% | 13µM* | 3.7µM* | ?
CC(=O)c1cc2c(cc1NC(=O)c1ccccc1C)OCO2 | 1% | / | -1% | 18% | 36% | /
CCn1ccnc1CN1CCC(n2nccc2NC(=O)CCc2ccccc2)CC1 | -2% | 60% | -3% | 46% | 8.3µM* | -5%
CC(C)NC(=O)c1onc(CSc2ccc(F)cc2)c1C(=O)NC(C)C | -1% | 4% | / | 4.7µM* | 9.3µM* | -21%
Cc1ccc(NC(=O)c2ccc(F)cc2)cc1S(=O)(=O)N1CCCCCC1 | 1% | -4% | / | -16% | ? | ?
COc1ccc(-c2cn3cccnc3n2)cc1NC(=O)C1CCCC1 | 0% | -5% | -3% | ? | 11% | 19%
Cc1[nH]c(=O)[nH]c(=O)c1S(=O)(=O)N1CCCC(C(=O)N2CCN(c3cccc(C(F)(F)F)c3)CC2)C1 (stereo not drawn) | -3% | -8% | / | -15% | 0% | 15%
CCOC(=O)c1oc2nc3c(cc2c1N)CCCC3 | -2% | 5% | -11% | 203% | 12µM* | -9%
COc1ccc(C=O)cc1CN1CCCN(Cc2ccccc2F)S1(=O)=O | 0% | -2% | -10% | 16% | 25% | 6%
O=C(NCc1ccc2c(c1)OCO2)c1cc(-c2ccccc2)c(N2CCOCC2)s1 | -2% | -9% | 10% | -17% | -11% | 14µM*
Cc1cccc(NC(=O)Cn2c(=O)n3nc(CCn4nc(C)cc4C)nc3c3ccccc32)c1 | 11% | 4% | ? | ? | 59% | -17%
COc1ccc(Nc2nc(N)nc(CN3CCC(Cc4ccccc4)CC3)n2)cc1 | 6% | 26% | -7% | 5.9µM* | -27% | ?
SMILES | SARS PLpro yeast | AMA1 RON2 block | NS1 inh | Pf growth 48h | Pf growth 96h | HCV inhibitor
Cc1cnn(-c2cc(N/N=C/c3ccc(F)cc3)ncn2)c1 | 0% | -6% | -4% | 6% | ? | 12%
CNc1ncnc2c1ncn2[C@H]1C[C@H](OP(=O)(O)O)[C@@H](COP(=O)(O)O)O1 | / | / | -1% | / | / | /
O=C(c1cccc(S(=O)(=O)N2CCCC2)c1)N1CCCC(C(F)(F)F)C1 (stereo not drawn) | 3% | 125% | / | -23% | 24% | 13%
NC(=O)NC(CC(=O)NCc1ccc2c(c1)OCO2)c1ccccc1Cl (stereo not drawn) | 2% | 8% | -8% | 10% | 22% | 10%
Cc1ccc(S(=O)(=O)CC(C)(O)C(=O)Nc2cccc(C(F)(F)F)c2)cc1 (stereo not drawn) | -4% | 4% | -7% | -11% | 9% | 2%
Cc1ccc(C(=O)NCCCNC(=O)COc2ccc(C)c(C)c2)cn1 | 3% | -22% | 17% | -17% | 9% | -2%
COc1ccccc1/C=N/NC(=O)c1csc(C)c1C | 23% | 1% | 13% | 55% | 33% | -17%
COc1ccc(C(=O)c2c3ccc(C(F)(F)F)cc3[n+]([O-])n2CCCN)cc1 | 4% | 8% | / | 12µM* | ? | 0%
COc1ccc(-c2cc(C(=O)N3CCCCCC3)no2)cc1OC | -2% | -2% | -7% | 70% | 134% | 6%
COc1ccc(NS(=O)(=O)c2cc(NC(=O)/C=C/c3ccccc3OC)ccc2N2CCCCC2)cc1 | -6% | -21% | -2% | 1µM* | 1µM* | 4%
CCOc1ccc2c(c1)-c1c(ssc1=S)C(C)(C)N2C | -15% | 10µM* | -15% | 24% | / | ?
COc1cc(CCCN2C(=O)C(=O)NC[C@@H]2c2ccccc2)cc(OC)c1OC | -1% | 8% | -1% | 5% | 5% | 3%
CN(c1ccccc1)S(=O)(=O)c1nnc(NC(=O)c2ccco2)s1 | -2% | -3% | 5% | -8% | 3.7µM* | 19%
Cc1ccc(NC(=O)COc2coc(CN3CCN(c4ccccc4)CC3)cc2=O)cc1 | 8% | -4% | / | ? | 4.7µM* | ?
CCCCC[n+]1ccn(-c2nc3ccccc3nc2[N-]S(=O)(=O)c2ccc(C)cc2)c1 | 9% | 150% | 9% | -16% | ? | -16%
CC(=O)Nc1ccc(S(=O)(=O)Nc2cc(C)cn(Cc3ccccc3)c2=O)cc1 | 1% | 17% | 1% | -17% | ? | ?
CCOC(=O)c1sc(NC(=O)CSc2nnc(-c3ccco3)n2CC)c(C(=O)OCC)c1C | 4% | -7% | 27% | ? | / | 10µM*!
CC(C)NC(=O)c1onc(CSc2ccc(Cl)cc2)c1C(=O)NC(C)C | -7% | 8% | -4% | 5.2µM* | 3.3µM* | ?

Bioassay records deposited in PubChem by National Center for Advancing Translational Sciences (NCATS).
